Assay results reported in PubChem BioAssay (NCI).
The panel holds about 79,000 compounds, 15% with a hit somewhere; the sample as a whole holds those more often. No stated cut-off is given here; in the data, active means growth inhibition above about 70%; inactive means the rest.

What was measured:
[1] = NCI Yeast Anticancer Drug Screen. Data for the rad50 strain (AID 155);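 further: 0% = growth of vehicle-only cultures of the same strain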; conditions: S. cerevisiae rad50 strain growth inhibition; at 50.0 µM; stronger effect = higher value
Method in brief: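 Yeast carrying a defined DNA repair defect were exposed to test compounds, and growth was compared with vehicle-treated controls to give percent inhibition.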

[2] = NCI Yeast Anticancer Drug Screen. Data for the mec2-1 strain (AID 157); conditions: S. cerevisiae mec2-1 strain, at 50.0 µM, stronger effect = higher value
Method in brief: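 Vehicle-treated cultures served as reference for growth inhibition of compound-exposed mec2-1 yeast.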

[3] = NCI Yeast Anticancer Drug Screen. Data for the sgs1 mgt1 strain (AID 161);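 further: 0% = growth of cultures given vehicle only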; conditions: S. cerevisiae sgs1 mgt1 strain, at 50.0 µM, stronger effect = higher value
Method in brief: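 Read-out: growth inhibition vs vehicle controls. Cells: mutant yeast strain deficient in DNA damage repair.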

[4] = NCI Yeast Anticancer Drug Screen. Data for the cln2 rad14 strain (AID 165);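 further: 0% = growth equal to vehicle treated cultures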; conditions: S. cerevisiae cln2 rad14 strain, at 50.0 µM, stronger effect = higher value
Method in brief: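 Each compound was tested on cln2 rad14 yeast. Inhibition of growth was calculated against vehicle-exposed controls.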

[5] = NCI Yeast Anticancer Drug Screen. Data for the bub3 strain (AID 167); conditions: S. cerevisiae bub3 mutant strain, at 50.0 µM, stronger effect = higher value
Method in brief: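 Compounds were applied to a genetically altered yeast strain carrying a cell-cycle control defect. Growth inhibition was scored against vehicle-treated controls.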

[6] = NCI Yeast Anticancer Drug Screen. Data for the mlh1 rad18 strain (AID 175); conditions: S. cerevisiae mlh1 rad18 strain growth inhibition; at 50.0 µM; stronger effect = higher value
Method in brief: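 Vehicle-treated cultures served as the reference for growth inhibition in a yeast strain carrying DNA damage repair alterations exposed to each compound.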

Measured: growth inhibition

O=C(O)C(Br)CBr (configuration not stated)
inactive: [1] 4.7% | [2] 17.6% | [3] 27.2% | [4] -13.2% | [5] -1.55% | [6] 34.5%

Cc1cccc2c1[se]c1ccccc12
inactive: [1] -11.5% | [2] -3.85% | [3] -12% | [4] 4.45% | [5] 2.7% | [6] -17.1%

Cc1ccc(OP(=O)(Oc2ccc(C)cc2)Oc2ccc(C)cc2)cc1.Cc1ccc(OP(=O)(Oc2ccc(C)cc2)Oc2ccc(C)cc2)cc1.Cc1ccc(OP(=O)(Oc2ccc(C)cc2)Oc2ccc(C)cc2)cc1.Cc1ccc(OP(=O)(Oc2ccc(C)cc2)Oc2ccc(C)cc2)cc1.[Nd+3].[O-][Cl+3]([O-])([O-])O
inactive: [1] 34.4% | [2] 23.7% | [3] 37.8% | [4] 27% | [5] 52.8% | [6] 25.7%

COC(=O)/C=C/[C@H]1[C@H](C)N1S(=O)(=O)c1ccc(C)cc1 (some centres not stated)
inactive: [1] 8.75% | [2] 20.1% | [3] 14.8% | [4] 4.4% | [5] -22.6% | [6] -7.25%

C[n+]1ccc(/C=C\c2ccc(N(CCCl)CCCl)cc2)c2ccccc21
inactive: [1] 4.8% | [2] 15.9% | [3] 4% | [4] 24.1% | [5] 15.4% | [6] 18.6%

CO[C@H]1C[C@H](O[C@H]2CC[C@]3(C=O)[C@H]4CC[C@]5(C)[C@@H](C6=CC(=O)OC6)CC[C@]5(O)[C@@H]4CC[C@]3(O)C2)O[C@H](C)[C@H]1O
inactive: [1] 33.4% | [2] -11.3% | [3] 8.6% | [4] 0.55% | [5] -6.45% | [6] 32.3%

CC(=O)OC[C@]12CCC(C)=C[C@H]1O[C@@H]1[C@H](O)[C@@H](OC(C)=O)[C@@]2(C)[C@@]12CO2
inactive: [1] -9.2% | [2] -26.6% | [3] 14.9% | [4] -3.45% | [5] -1.3% | [6] -6.7%

CC(=O)Nc1nn[nH]n1
inactive: [1] 21.9% | [2] 14.4% | [3] 2.1% | [4] 6.95% | [5] 0.7% | [6] 17.5%

CC(C)OP(=O)(OC(C)C)/C(C#N)=C/c1ccco1
inactive: [1] -23.9% | [2] -51% | [3] -23.6% | [4] -32.2% | [5] -20.1% | [6] -31.9%

NC(c1ccccc1)P(=O)(O)O (configuration not stated)
inactive: [1] -12.7% | [2] -20.4% | [3] -29.9% | [4] 5.85% | [5] -8.75% | [6] -33.3%

NC(=O)c1cccc([As]=O)c1 (configuration not stated)
inactive: [1] -11.4% | [2] 17.4% | [3] 13.8% | [4] -18.6% | [5] 0.85% | [6] -17.6%

Nc1nc(N)c2[nH]c(N)nc2n1
inactive: [1] -9.65% | [2] -12.2% | [3] -8.9% | [4] -14.4% | [5] 3.45% | [6] -55.3%

COC12CC3C4=CCOC5CC(=O)N6c7ccccc7C1(CCN2C4)C6C53 (configuration not stated)
inactive: [1] 5.3% | [2] -23.8% | [3] 13.3% | [4] 16.9% | [5] 15.2% | [6] 15.4%

N#CCC#N
inactive: [1] -3.7% | [2] -3.95% | [3] 16.3% | [4] -3.1% | [5] 2.75% | [6] -1%

N#CCCSCCC#N
inactive: [1] 25.4% | [2] 6.55% | [3] 14.1% | [4] 3.7% | [5] 6.8% | [6] 4.6%

Cc1cc(F)ccc1[As](=O)(O)O
inactive: [1] -0.55% | [2] -1.95% | [3] -3.25% | [4] -17.9% | [5] 5% | [6] 3.25%

Cc1cc(-c2ccccc2)cc(-c2ccccc2)[o+]1
inactive: [1] 2.3% | [2] -2.55% | [3] 2% | [4] -23% | [5] 1% | [6] 4.25%

O=[N+]([O-])c1ccc(P2(=O)Nc3ccccc3N2)cc1
inactive: [1] -21.9% | [2] -12.7% | [3] -8.6% | [4] -46.8% | [5] 0.25% | [6] -11.6%

CCOP(=O)(O)OCC.[Y]
inactive: [1] 13.6% | [2] 7.3% | [3] 6.5% | [4] -16.8% | [5] 6.5% | [6] 11.2%

O=C1NCCCC1(Cl)Cl
inactive: [1] 4.75% | [2] -1.25% | [3] 4.2% | [4] -16.3% | [5] -10.6% | [6] 13.2%

N/C(=N/N=C/c1ccc(O)cc1)N[N+](=O)[O-]
inactive: [1] -2.4% | [2] -29.6% | [3] -14.3% | [4] -31.5% | [5] -6.75% | [6] 9%

O=C(CF)Nc1ccc([N+](=O)[O-])cc1
inactive: [1] -12.4% | [2] -7.25% | [3] -6.25% | [4] -15.7% | [5] 0.2% | [6] 9.1%

OC(c1ccccc1)C(Cl)(Cl)Cl (configuration not stated)
inactive: [1] 17.1% | [2] -10.8% | [3] 13.7% | [4] -42.1% | [5] -14.1% | [6] 3.55%

CCC(C)c1ccc(O)cc1 (configuration not stated)
inactive: [1] 3.5% | [2] -2.9% | [3] -5.95% | [4] -16.1% | [5] -5% | [6] -4.65%

CCCCCCCCCCC(O)[C@H]1CCC(C2CC[C@H]([C@H](O)CCCCCCCCCCC(O)CC3=CC(C)OC3=O)O2)O1 (some centres not stated)
inactive: [1] 2.15% | [2] -5.15% | [3] -13.3% | [4] -10.7% | [5] 0.85% | [6] 5.2%

CC1CNCCN1c1ccc(Cl)cc1 (configuration not stated)
inactive: [1] 13.6% | [2] -20.8% | [3] 11.2% | [4] 20.1% | [5] 22.8% | [6] 6.15%

COC(=O)C1=CCCN(C)C1
inactive: [1] 0.15% | [2] -0.6% | [3] 10.2% | [4] -0.4% | [5] 2.15% | [6] 3.7%

c1cc[n+]2c(c1)-c1cccc[n+]1CC2
inactive: [1] 65.8% | [2] 11% | [3] 52.7% | [4] 26% | [5] 19.3% | [6] 53.1%

Oc1cccc(/C=N\NC(=S)NC2CN3CCC2CC3)c1 (configuration not stated)
inactive: [1] 2.85% | [2] -5.9% | [3] -5.85% | [4] -4.45% | [5] 7.1% | [6] -12.8%

CCCC/C=C(/C)C1(CC)C(=O)NC(=O)NC1=O
inactive: [1] 5.05% | [2] 14.2% | [3] -2% | [4] -28.1% | [5] -7.3% | [6] 4.6%

CCc1ccccc1[N+](=O)[O-]
inactive: [1] 27.2% | [2] 28.7% | [3] 3.8% | [4] 4.65% | [5] 6.45% | [6] 21.2%

C=C(Nc1nc2ccc(C)cc2s1)C(=O)C(CC)C(=O)C(CC)CC1C(=O)NC(=O)NC1=O (configuration not stated)
inactive: [1] -23.4% | [2] -13.6% | [3] 4.35% | [4] -31.8% | [5] -32.6% | [6] -0.2%

C=CCP(c1ccccc1)c1ccccc1
inactive: [1] -2% | [2] -3.75% | [3] -8.65% | [4] 8% | [5] 9.1% | [6] -13.5%

COc1cc2c(cc1OC)-c1c3c(cc4c1[C@@H](C2)N(C)CC4)OCO3
inactive: [1] -23.8% | [2] -12.8% | [3] -12.8% | [4] -1.9% | [5] -21.7% | [6] -17.6%

Cc1ccnc(NN=O)c1
inactive: [1] -2.35% | [2] -18.8% | [3] -6.75% | [4] -1.05% | [5] -17.1% | [6] 2.25%

Clc1ccc(-c2ccccc2)cc1Cl
inactive: [1] 12.9% | [2] -12.5% | [3] -8.85% | [4] -0.8% | [5] 14.6% | [6] 1.9%

COc1ccc([Se]c2ccc(OC)cc2OC)c(OC)c1
inactive: [1] -19.1% | [2] -39% | [3] 2.8% | [4] -18.3% | [5] 8.5% | [6] -13.2%

Cc1ccc([P+](=O)O)cc1Cl
inactive: [1] -12.1% | [2] -3.75% | [3] -8.55% | [4] -9.25% | [5] 1.65% | [6] -3%

CCOC(=O)C1C2(C)NC(=O)C1(Cc1ccccc1)c1cc(C)c(C)cc1O2 (configuration not stated)
inactive: [1] -0.75% | [2] 16.5% | [3] -11.8% | [4] -6.15% | [5] -3.3% | [6] 3.45%

Cc1cc(S(=O)(=O)F)ccc1NC(=O)NCc1ccc(N2C(N)=NC(N)=NC2(C)C)cc1
inactive: [1] -6.25% | [2] -18% | [3] -3.95% | [4] -37.7% | [5] -9.4% | [6] -8.3%

CCOC(=S)S.[Cu+2]
inactive: [1] 2.55% | [2] 4.1% | [3] -2.85% | [4] -33.6% | [5] -36% | [6] -17.1%

[CH3][Sb]1([Cl])[CH2]CCC[CH2]1
inactive: [1] 0.5% | [2] 32.9% | [3] 11.1% | [4] -6.1% | [5] 32% | [6] 36.2%
